About 83,000 compounds went through this panel and 20% of them were active in at least one assay; those are over-represented in the sample as a whole.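 Single-concentration screen, 48 h exposure, 96-well plates. Endpoint: percent growth. Below 10 = active.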 Values without a mark were called inactive. Activity calls are given as the source filed them.
These compounds were tested on MDA-MB-468 breast (assay: NCI-60 one-dose screen, 48 h (100 = growth as untreated, 0 = no growth, -100 = all killed)). Details: 10 µM unless noted.
Method: Growth inhibition of the MDA-MB-468 human Breast tumor cell line is measured as a screen for anti-cancer activity. Cells are grown in 96 well plates and exposed to the test compound for 48 hours. Compounds are tested at a single concentration, which is 10^-5 M for most compounds. The reported endpoint is percent growth (GI% or GIPRCNT), where numbers from 0 - 100% represent growth inhibition, and numbers from -100% - 0 represent cell death. For example, a value of 40 represents 60% growth inhibition. A value of 0 means no net growth occurred over the course of the experiment. A value of -40 indicates 40% of cells at the beginning of the experiment died by the end of the experiment. A value of -100 means all cells are dead at the end of the experiment.
NCI-60 Human Tumor Cell Lines Screen was performed using the standard one-dose NCI protocol, which is described in more detail at https://dtp.cancer.gov/discovery_development/nci-60/default.htm.
Compounds with GIPRCNT values below 10 were considered active. Activity score was based on GIPRCNT using the following formula: […]
Score is 0 for GIPRCNT values of 100 or above, 50 for GIPRCNT values of 0, and 100 for GIPRCNT values of -100.

Q: `COc1c(F)ccc(C(=O)Nc2ccc3nc(NC(=O)C4CCCN(S(=O)(=O)c5cccc(Cl)c5)C4)sc3c2)c1F` (stereo not given) was tested. Which growth did it give?
A: 88.8%

Q: How did the growth turn out when `Cn1cc(-c2nnc(N)nc2-c2c[nH]c3ccccc23)c2cccnc21` was run?
A: 33.4%

Q: `N#Cc1c(-c2cccc(Cl)c2Cl)cc(-c2ccc3ccccc3c2)[nH]c1=O` was tested. Which growth did it give?
A: 71.4%

Q: `CN(C)CCOc1ccc(C(=O)C2[C@H](c3ccc(Cl)cc3)[C@@H](c3ccccc3)NC23C(=O)Nc2ccc(Br)cc23)cc1` (stereo not given in full) was tested. Which growth did it give?
A: -84.7% (active)

Q: For `Cn1cc(-c2cc3nc(-c4cn(C)c5ncc(Br)cc45)cc(N)n3n2)c2cc(Cl)ccc21`, which growth is on record?
A: -88.5% (active)

Q: For `Cn1cc(-c2nnc(N)nc2-c2c[nH]c3ccc(F)cc23)c2cccnc21`, which growth is on record?
A: 39.1%

Q: For `O=C(COc1ccc(NC(=O)Nc2ccccc2)cc1)N=Nc1c(O)[nH]c2ccc([N+](=O)[O-])cc12`, which growth is on record?
A: -69.7% (active)

Q: `COc1ccc(-c2ccc(SCC(=O)NCCc3ccc(S(N)(=O)=O)cc3)nn2)cc1` was tested. Which growth did it give?
A: 33.9%

Q: `CCOC(=O)C1=C(N)N(c2ccccc2)C2=C(C(=O)CC(C)(C)C2)C1c1ccc(Cl)cc1Cl` (stereo not given) was tested. Which growth did it give?
A: 3.8% (active)

Q: For `Cc1nc(Nc2ccccn2)sc1C(=O)CC(SCC(=O)Nc1ccc(Cl)cc1)c1ccccc1F` (stereo not given), which growth is on record?
A: -22.1% (active)

Q: How did the growth turn out when `CCN1C(=O)N(CC)C2NNC(Sc3c(C(=O)O)c4ccccc4n(C4CCCC4)c3=O)=NC21` (stereo not given) was run?
A: 58.1%

Q: `COc1cc2oc(-c3cccc(C(=O)Nc4ccc(Cl)cc4)c3)cc(=O)c2c(OCCNC(=O)[C@@H](N)CCC(=O)O)c1OC` was tested. Which growth did it give?
A: 74.5%

Q: Which growth does the source give for `COc1ccc(-c2ccc(SCC(=O)Nc3ccc(S(N)(=O)=O)cc3Br)nn2)cc1` here?
A: 86.9%

Q: Which growth does the source give for `NS(=O)(=O)c1ccc(N=Nc2c(O)n(CC(=O)Nc3ccccc3)c3ccccc23)cc1` here?
A: 36.5%

Q: For `Brc1ccc(N/N=C/c2c[nH]c3ccc(Br)cc23)nc1`, which growth is on record?
A: -63.5% (active)

Q: For `O=C(NN1C(=O)/C(=C/C=C/c2ccc([N+](=O)[O-])o2)SC1=S)c1ccc(Cl)cc1`, which growth is on record?
A: -85.9% (active)

Q: For `CCCSc1nc(NCCc2c[nH]c3ccccc23)c(C#N)c(-c2ccccc2)n1`, which growth is on record?
A: 53.8%

Q: `CC(=O)/C=C/c1cccc2c1C(=O)NC(C)(c1cc3cc(Br)ccc3oc1=O)N2` (stereo not given) was tested. Which growth did it give?
A: -6.53% (active)

Q: `CN(C)CCn1c2ccccc2c2nc3ccc([N+](=O)[O-])cc3nc21` was tested. Which growth did it give?
A: -25.5% (active)

Q: `N#Cc1c(NCc2ccccc2)n[nH]c1Nc1ccccc1` was tested. Which growth did it give?
A: 59.8%

Q: Which growth does the source give for `COc1cccc(-c2nc(Nc3ccc(S(N)(=O)=O)cc3)c3ccccc3n2)c1` here?
A: 24%

Q: Which growth does the source give for `Cn1cc(-c2cc(N)n3nc(-c4c[nH]c5ccccc45)cc3n2)c2cc(Br)cnc21` here?
A: -88.5% (active)

Q: With `O=C(O)Cn1c(O)c(/C=C2/C=c3cc4c(cc3=NC2=O)OCCO4)sc1=S` as the compound, how does the growth read?
A: 111%

Q: For `Cc1ccc(NCC(=O)Cn2cc(COc3ccc(C=Nc4cnc5ccccc5c4)cc3)nn2)cc1`, which growth is on record?
A: 100%

Q: For `N#Cc1c(-c2cccc(Cl)c2Cl)cc(-c2c[nH]c3ccccc23)[nH]c1=O`, which growth is on record?
A: 46.5%

Q: How did the growth turn out when `C#C[C@]1(O)CC[C@H]2[C@@H]3CC=C4c5sc(-c6ccc(O)c(O)c6)nc5CC[C@]4(C)[C@H]3CC[C@@]21C` was run?
A: -71.7% (active)

Q: Which growth does the source give for `N/C(=N\N=C\c1ccc([N+](=O)[O-])cc1)c1c(N)nc(=S)[nH]c1-c1ccc(Cl)cc1Cl` here?
A: 90.8%

Q: How did the growth turn out when `COc1ccc(C(=O)/C=C/c2c(F)cccc2Cl)cc1S(N)(=O)=O` was run?
A: -3.57% (active)

Q: How did the growth turn out when `CC1=C(C#N)C2=NNCC(c3ccccc3)=NN2C(c2ccccc2)=C1` was run?
A: 124%

Q: Which growth does the source give for `CN(C)c1ccnc(CNCCSC2(c3ccccc3)c3ccccc3C=Cc3ccccc32)c1` here?
A: -55.3% (active)

Q: Which growth does the source give for `Cn1cc(-c2cc(N)n3nc(-c4cn(C)c5ccccc45)cc3n2)c2cc(Cl)ccc21` here?
A: -31.9% (active)

Q: Which growth does the source give for `O=[N+]([O-])c1ccc(/C=C/c2nc3ccccc3n3c(=S)[nH]nc23)cc1` here?
A: 66.5%

Q: For `CCCCCCCCc1ccc(C(=O)Nc2cccc(P(=O)(O)O)c2)cc1`, which growth is on record?
A: 88.7%

Q: For `O=C(N/N=C/c1ccc(-c2ccc(O)cc2)o1)c1[nH]c2ccc(Br)cc2c1-c1ccccc1`, which growth is on record?
A: -16.6% (active)

Q: Which growth does the source give for `Cc1cc(C)n(-c2ccc3nnc(-c4ccccc4)n3n2)n1` here?
A: 97%

Q: For `CC1(c2cc3cc(Br)ccc3oc2=O)NC(=O)c2c(/C=C/C(=O)OC3CC4CCC3(C)C4(C)C)cccc2N1` (stereo not given), which growth is on record?
A: 13.4%

Q: For `O=C1NC(=O)/C(=C/c2ccccc2OCc2cc3ccccc3nc2Cl)S1`, which growth is on record?
A: 80.6%

Q: With `Clc1cccc(-c2ccc(OCCCN3CCN(c4ccncc4)CC3)cc2)c1` as the compound, how does the growth read?
A: -62.3% (active)

Q: `CCCCOc1ccc(NC(=O)c2sc3nc(C)ccc3c2N)cc1` was tested. Which growth did it give?
A: -48.4% (active)

Q: How did the growth turn out when `CCS(=O)(=O)N1CCCC(C(=O)Nc2nc3ccc(NC(=O)c4ccc(F)c(OC)c4F)cc3s2)C1` (stereo not given) was run?
A: 7.13% (active)

Reference: PubChem BioAssay (NCI)
